Results filed as inconclusive are left out. Calls follow the shape of the dose curve; as a rule, active = well fitted inhibition curve with a large enough effect; inconclusive = small, poorly fitted or top-dose-only effect, or effect the other way; inactive = flat fitted curve, though single readings scatter.
Biological target: Ubiquitin carboxyl-terminal hydrolase 2 (Homo sapiens) (UniProt O75604)
Experiment: Confirmation Assay for Inhibitors of Ubiquitin-specific Protease USP2a Using CHOP2 as the Reporter;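 also: plate controls were DMSO wells for no effect and full inhibition by NEM control for full effect; nearly all actives have a fitted effect of over 55% in size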
Details: USP2 core, Ub-CHOP2 coupled reporter fluorescence; series mostly up to 38.3 µM; activity change, negative = inhibition: at the top concentration
How it was run: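 USP2 core (10 nM final) was preincubated with compound for 30 min at RT in Tris-HCl pH 8.0, CaCl2, beta-mercaptoethanol, CHAPS. Ub-CHOP2 and reporter substrate (25 nM final each) were added, and fluorescence (Ex 485/Em 531 nm) was read after 60 min.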

Sequence of Ubiquitin carboxyl-terminal hydrolase 2 (Homo sapiens) (O75604 whole entry, looked up): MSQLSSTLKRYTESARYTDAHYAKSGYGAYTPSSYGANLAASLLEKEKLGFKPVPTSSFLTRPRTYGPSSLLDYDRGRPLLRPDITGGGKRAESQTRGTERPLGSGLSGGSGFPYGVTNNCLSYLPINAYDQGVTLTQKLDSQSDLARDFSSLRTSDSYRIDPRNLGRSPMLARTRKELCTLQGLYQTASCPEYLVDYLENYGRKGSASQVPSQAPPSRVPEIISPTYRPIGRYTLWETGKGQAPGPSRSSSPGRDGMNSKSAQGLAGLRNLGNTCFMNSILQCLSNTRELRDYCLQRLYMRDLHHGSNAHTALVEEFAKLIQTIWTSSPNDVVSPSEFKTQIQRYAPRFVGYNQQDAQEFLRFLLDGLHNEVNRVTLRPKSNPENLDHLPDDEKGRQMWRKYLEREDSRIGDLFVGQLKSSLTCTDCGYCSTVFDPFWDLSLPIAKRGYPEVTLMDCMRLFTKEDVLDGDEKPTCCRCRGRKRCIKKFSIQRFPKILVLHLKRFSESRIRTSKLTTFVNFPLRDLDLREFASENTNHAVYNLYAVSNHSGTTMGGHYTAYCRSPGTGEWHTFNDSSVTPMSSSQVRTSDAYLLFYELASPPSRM

Activity change, negative = inhibition, inactive:
C=CC[C@H](CC(=O)N(CCO)Cc1ccccc1)C(=O)N[C@H](C)COC(=O)[C@@H](CC=C)CC(=O)OC(C)(C)C 2.45%, COC(=O)c1[nH]c2ccccc2c1NC(=O)CN1CCCc2ccccc21 -0.131%, Cc1nc(N(C)C)c2sc(=S)n(C)c2n1 0.888%, CCOC(=O)N1CCN(C(=O)CN(c2ccc(C)c(C)c2)S(=O)(=O)c2ccccc2)CC1 -1.56%, COc1ccc(C(=O)C[N+]2(C)CCOCC2)cc1 2.16%, Cc1ccc(N2CN=c3s/c(=C\c4cccnc4)c(=O)n3C2)cc1 -4.44%, CCCCC(OC(=O)c1cc2occc2n1C)C(=O)NCC1CCCO1 (stereo not given) 5.21%, Cc1cccc(NC(=S)NCc2ccc3c(c2)cc(C)n3C)c1C -1.59%, COc1ccc(C(=O)N/C(=C\c2cccs2)C(=O)N2CCN(C)CC2)cc1OC -3.45%, Nc1c(C(=O)Nc2ccc(Cl)cc2)oc2ccccc12 -4.81%, CCN(CC(=O)Nc1ccc(NC(C)=O)cc1)C(=O)c1ccc(N2CCC(C)CC2)c([N+](=O)[O-])c1 -5.18%, N#Cc1cccc(C(=O)N(CCc2ccccc2)Cc2cccs2)c1 -0.668%, CCC/C(O)=C1\C(=O)CC(C)(C)CC1=Nc1ccc(OC)cc1OC -6.51%, O=C(CSc1ccc2nnc(-c3cccc(F)c3)n2n1)N1CCCc2ccccc21 -0.849%, CCCNC(=O)CS(=O)Cc1nc(-c2ccccc2C)oc1C (stereo not given) 1.7%, CCCCn1c(SCC(=O)N2CCC(C)CC2)nc2cc(S(N)(=O)=O)ccc21 -1.05%, C[C@H](CO)N1C[C@H](C)[C@@H](CN(C)S(=O)(=O)c2cccs2)Oc2c(NC(=O)Nc3ccc4c(c3)OCO4)cccc2C1=O 1.42%, CCN(CC)c1ccc2nc3ccccc3[n+](CC)c2c1 -10.3%, Cc1ccc(C(C(=O)NC2CCCC2)N2CCc3ccccc32)cc1 (stereo not given) 5.53%, O=[N+]([O-])c1c(NCCO)cc(N2CCN(Cc3ccc4c(c3)OCO4)CC2)c2nonc12 0.18%, CCOC(=O)N1CCN(C(=O)CN(c2ccc(Oc3ccccc3)cc2)S(C)(=O)=O)CC1 -1.27%, Nc1ccc(C2=Nc3cccc4cccc(c34)N2)cc1 -0.428%, COc1ccc(CCNC(=O)COC(=O)CNS(=O)(=O)c2ccc(SC)c([N+](=O)[O-])c2)cc1 2.08%, Cc1ccc(Nc2cc(C)nc(NCc3ccccc3)n2)cc1 -2.23%, COc1cc(/C=C(/C(=O)c2cccs2)c2nc3ccccc3[nH]2)ccc1O -6.77%, CCC1SC2=NC(C)=C(C(=O)OCCOC)C(c3ccc(C(=O)OC)cc3)N2C1=O (stereo not given) -0.977%, COc1ccc(-c2nc(Cn3c(SCc4ccc(F)cc4)nc4ccncc43)c(C)o2)cc1OC -0.811%, Cc1ccccc1NC(=O)CSc1nnc(-c2ccco2)c(-c2ccco2)n1 -11.5%, CC(=O)C1=C(O)C(=O)N(c2nnn(C)n2)C1c1cccs1 (stereo not given) -0.108%, COc1ccc(S(=O)(=O)N(C)CC(=O)Nc2cccc(C(C)=O)c2)cc1Cl 2.49%, COc1ccccc1C(=O)N1CCN=C1SC 2.29%, CCCn1nnc(NC(=O)c2cccc(OCC(C)C)c2)n1 2.02%, Cc1csc(NC(=O)CCn2c(=O)sc3ccccc32)n1 -5.5%, COC(=O)CCC/C=C1/SCC(NC(=O)c2ccccc2)C1=O (stereo not given) -11%, COc1cccc(C(=O)NC(C)c2ccc(-c3ccccc3)cc2)c1OC (stereo not given) -3.09%, COc1ccccc1NC(=O)CSc1nc(O)cc(=O)n1-c1ccccc1OC -2.53%, O=C(Cn1nc(-c2cccs2)ccc1=O)Nc1ccc(Br)cc1 0.104%, CC(C)OCCCNC(=O)c1c(N)n(/N=C/c2ccccn2)c2nc3ccccc3nc12 -0.772%, O=C(CSc1nc2ccccc2c(=O)n1CC1CCCO1)NCc1ccccc1 (stereo not given) 2.33%, C[C@H](CO)N1C[C@H](C)[C@@H](CN(C)S(=O)(=O)c2ccc(Cl)cc2)Oc2ccc(NS(=O)(=O)c3ccccc3)cc2CC1=O -2.54%

From PubChem BioAssay AID493168 (National Center for Advancing Translational Sciences (NCATS), 2011)
